From the supplement of paper PMC6555819

Tests used:
Assay in all cases: PBM binding z-score (relative to random genomic background probes); higher = stronger binding; sequences stand for … in GC…GCGATTGACAGCGTAGAATGAAGG
[1] = tested on: FXR:RXRa (NR concentration 270 nM, RXRa partner concentration 90 nM)
Summary of the method: (§1)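 Ligand-free nuclear receptor dimers were applied to custom Agilent 4×180K protein-binding microarrays whose double-stranded probes carried direct-repeat seeds, single-nucleotide variants, half-site ablations and random human genomic background sequences in 34-nt variable regions. Incubation lasted 1 h. Binding z-scores were computed against the random background probes from regression-normalized fluorescence.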

[2] = tested on: LXRa:RXRa (NR concentration 270 nM, RXRa partner concentration 90 nM)
Summary of the method: as §1

[3] = tested on: LXRa homodimer (NR concentration 270 nM)
Summary of the method: as §1

[4] = tested on: LXRb:RXRa (NR concentration 270 nM, RXRa partner concentration 90 nM)
Summary of the method: as §1

[5] = tested on: LXRb homodimer (NR concentration 270 nM)
Summary of the method: as §1

[6] = tested on: PPARa:RXRa (NR concentration 270 nM, RXRa partner concentration 90 nM)
Summary of the method: as §1

[7] = tested on: PPARg:RXRa (NR concentration 180 nM, RXRa partner concentration 90 nM)
Summary of the method: as §1

[8] = tested on: PPARg:RXRa 270nM:90nM, anti-RXR (NR concentration 270 nM, RXRa partner concentration 90 nM)
Summary of the method: as §1

[9] = tested on: PPARg:RXRa 30nM:10nM, anti-RXR (NR concentration 30 nM, RXRa partner concentration 10 nM)
Summary of the method: as §1

[10] = tested on: PPARg:RXRa 90nM:30nM, anti-RXR (NR concentration 90 nM, RXRa partner concentration 30 nM)
Summary of the method: as §1

[11] = tested on: PPARg:RXRa DBDmut IVT, anti-RXR (DBD mutation: RXRa K156A/R161A, NR concentration 270 nM, RXRa partner concentration 90 nM)
Summary of the method: as §1

[12] = tested on: PPARg:RXRa IVT, anti-PPARg (NR concentration 270 nM, RXRa partner concentration 90 nM)
Summary of the method: as §1

[13] = tested on: PPARg DBDmut:RXRa IVT, anti-PPARg (DBD mutation: PPARg1 K132A/R137A, NR concentration 270 nM, RXRa partner concentration 90 nM)
Summary of the method: as §1

[14] = tested on: PPARg DBDmut IVT, anti-PPARg (DBD mutation: PPARg1 K132A/R137A, NR concentration 270 nM)
Summary of the method: as §1

[15] = tested on: PPARg homodimer (NR concentration 180 nM)
Summary of the method: as §1

[16] = tested on: PXR:RXRa (NR concentration 270 nM, RXRa partner concentration 90 nM)
Summary of the method: as §1

[17] = tested on: PXR homodimer (NR concentration 270 nM)
Summary of the method: as §1

[18] = tested on: RARa:RXR (NR concentration 270 nM, RXRa partner concentration 90 nM)
Summary of the method: as §1

[19] = tested on: RARa homodimer (NR concentration 270 nM)
Summary of the method: as §1

[20] = tested on: RARb:RXRa (NR concentration 270 nM, RXRa partner concentration 90 nM)
Summary of the method: as §1

Sequence	PBM binding z-score [1]	PBM binding z-score [2]	PBM binding z-score [3]	PBM binding z-score [4]	PBM binding z-score [5]	PBM binding z-score [6]	PBM binding z-score [7]	PBM binding z-score [8]	PBM binding z-score [9]	PBM binding z-score [10]	PBM binding z-score [11]	PBM binding z-score [12]	PBM binding z-score [13]	PBM binding z-score [14]	PBM binding z-score [15]	PBM binding z-score [16]	PBM binding z-score [17]	PBM binding z-score [18]	PBM binding z-score [19]	PBM binding z-score [20]
GCTTGTAGATGAAGGTTAAGAAAGACTAAGCTAA	-0.515	0.357	-0.563	-0.0135	-0.789	0.816	0.15	0.943	-0.144	0.254	0.000874	0.405	0.135	-0.0594	-0.126	0.0589	-0.403	0.444	-0.213	0.535
ATCGGAAGGTCGACGAGGTGAGTATACACCGTTT	1.65	0.953	-0.358	0.827	-0.58	2.18	1.06	0.751	-0.112	0.452	-0.35	0.996	0.22	-0.4	0.248	1.38	-0.0622	1.66	-0.26	2.51
AGAACGAGGGCAATGGGTTGATAGCACGGGTGGC	0.877	0.764	-0.127	0.316	0.02	1.67	1.78	1.38	-0.00991	1.08	3.27	3.01	0.598	-0.394	1.19	1.48	4.66	0.466	0.403	2.4
CCTTACGGGTCACTGGCAGGTTATAGCATTTGGA	5.13	4.36	0.174	3.52	-0.315	5.15	4.06	4.83	1.9	3.26	2.85	3.68	0.22	1.16	3.67	4.02	0.0403	5.02	0.895	3.99
CCTACTGGGCCACGAAAGTTCATTGATTCAGTGA	0.912	3.67	4.62	1.82	-0.000733	2.69	2.47	2.77	0.297	1.86	6.16	5.56	0.407	0.518	1.35	4.97	6.21	2.03	-0.507	2.72
TTAGACAGGTGAAGGTAACTCAGGTACGCAGTCG	0.437	1.75	-0.26	0.818	-0.0711	1.07	0.825	1.33	1.9	1.54	1.15	1.49	1.36	0.841	0.811	0.344	-0.00345	0.387	0.607	0.951
